Compound activity (PubChem BioAssay)
DT40 TDP1 CPT: DT40-hTDP1 cell growth loss with CPT; 12% of 420,000 active; AID 686979; Potency, µM (series often up to 46.2 µM), actives largely listed as inhibitors; chicken DT40 Tdp1-/-;hTDP1 cells + 20 nM CPT, ATP luminescence, 48 h; note: nearly all actives have a fitted effect of over 55% in size
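Cell growth measured by CellTiter-Glo luminescence after a minimum 48 h, 37 C compound exposure with 20 nM CPT in Tdp1-knockout DT40 cells stably expressing hTDP1, seeded 400/well; qHTS titration format.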
KB-V1 cytotox: KB-V1 MDR subline cytotoxicity; KB-V1 MDR cells viability, CellTiter-Glo, 72 h; AID 1347076; 3.4% of 400,000 active; Potency, µM (doses to about 46.1 µM), most hits filed as cytotoxic; note: nearly all actives have a fitted effect of over 60% in size
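Drug-selected KB-V1 cells, grown in DMEM lacking phenol red with 10% FBS, receive compound titrations; after three days at 37 degrees C, surviving cell ATP is quantified by CellTiter-Glo luminescence and responses normalized and curve-fitted.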
TDP1 cell noCPT: qHTS for Inhibitors of human tyrosyl-DNA phosphodiesterase 1 (TDP1): qHTS in cells in absence of CPT; DT40 Tdp1-/- hTDP1 cells, no CPT, ATP luminescence, 48 h; Potency, µM (doses to about 46.2 µM), most hits filed as inhibitors; 15% of 420,000 active; AID 686978, 2013; note: nearly all actives have a fitted effect of over 55% in size
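Growth of hTDP1-complemented DT40 Tdp1-knockout cells is measured by ATP luminescence after at least 48 hr compound exposure at 37 °C, with DMSO substituting for the 20 nM CPT used in the parallel screen.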
HT1080NT lethal: kills 2HG-producing HT-1080-NT fibrosarcoma cells; HT-1080-NT fibrosarcoma viability, CellTiter-Glo ATP luminescence, 48 h; AID 686970; Potency, µM (doses to about 46.1 µM), actives largely listed as cytotoxic; 1.6% of 360,000 active;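 note: NT is the 2HG producing partner of a matched IDH1 knockdown line; nearly all actives have a fitted effect of over 55% in size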
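HT-1080-NT; 750 cells/well; 5% FBS RPMI; 48 h compound, 37 degrees C; CellTiter-Glo luminescence; curve fitting and curve-class assignment.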
HT1080 IDH1KD tx: kills HT-1080 cells with IDH1 knockdown; HT-1080 IDH1 knockdown viability, ATP luminescence, 48 h; Potency, µM (doses to about 46.1 µM), actives largely listed as cytotoxic; 2% of 360,000 active; AID 686971
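After a 2 h attachment period, IDH1KD HT-1080 cells took pin-transferred compound for 48 h at 37 °C; ATP-based luminescence after 10 min room-temperature reagent incubation reported viability.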
KB-3-1 cytotox: KB-3-1 parental cell cytotoxicity; KB-3-1 viability, CellTiter-Glo ATP luminescence, 72 h; Potency, µM (doses to about 46.1 µM), actives largely listed as cytotoxic; 1.4% of 400,000 active; AID 1347075; note: nearly all actives have a fitted effect of over 60% in size
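Screening of KB-3-1 cells (DMEM, 10% FBS, phenol-red free) ran from lowest to highest compound concentration; after 72 h at 37 °C viability was read luminescently and curves fitted.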
A number is an active result; [ ] = remark or other dose. Shown are actives, neighbours in structure and some others; about 19% of the full set was active somewhere. Calls come from the whole dose curve; as a rule, active = well fitted curve in the direction sought with a large enough effect; inconclusive = small, poorly fitted or top-dose-only effect, or another doubt; inactive = no such curve, though single readings can be large; an effect the other way counts as inactive or inconclusive.

Screening Cc1nccn1CC(=O)N/N=C/c1ccccc1O returned DT40 TDP1 CPT inconclusive, KB-V1 cytotox inactive, TDP1 cell noCPT 20.6µM, HT1080NT lethal inactive, HT1080 IDH1KD tx inactive and KB-3-1 cytotox inactive.
COC(=O)c1ccccc1NC(=O)C1CCN(c2ncnc3c2nc2n3CCCCC2)CC1 was read as DT40 TDP1 CPT 21µM, KB-V1 cytotox inactive, TDP1 cell noCPT 16µM, HT1080NT lethal inactive, HT1080 IDH1KD tx inactive and KB-3-1 cytotox inactive.
`CCn1cc(/C=N\NC(=O)c2ccc3c(c2)c(C)c(C)n3Cc2ccccc2)c(C)n1` gave DT40 TDP1 CPT 13µM, KB-V1 cytotox inactive, TDP1 cell noCPT 16µM, HT1080NT lethal inactive, HT1080 IDH1KD tx inactive and KB-3-1 cytotox inactive.
`CC(C)(C)NC(=O)COC(=O)c1ccc2c(c1)C(=O)N(Cc1ccco1)C2=O` gave DT40 TDP1 CPT inactive, KB-V1 cytotox inactive, TDP1 cell noCPT inactive, HT1080NT lethal inactive, HT1080 IDH1KD tx inactive and KB-3-1 cytotox inactive.
`Cc1cnc(SCc2ccccn2)nc1C1CCCN(C(=O)c2coc3c2C(=O)CCC3)C1` (stereo unspecified) gave DT40 TDP1 CPT inconclusive and TDP1 cell noCPT 23µM.
`CCC(NC(=O)c1[nH]c(C)c(C(C)=O)c1C)c1ccc(Br)cc1` (stereo unspecified) gave DT40 TDP1 CPT inconclusive, KB-V1 cytotox inconclusive, TDP1 cell noCPT 15µM, HT1080NT lethal inconclusive, HT1080 IDH1KD tx inconclusive and KB-3-1 cytotox inactive.
O=c1cc(O)n(-c2ccc(Cl)cc2)c(=S)[nH]1 was read as DT40 TDP1 CPT inactive, KB-V1 cytotox inconclusive, TDP1 cell noCPT inactive, HT1080NT lethal inactive, HT1080 IDH1KD tx inactive and KB-3-1 cytotox inactive.
Screening COc1ccc(OC)c(NC(=O)c2cc(S(=O)(=O)N3CCCC3)cn2C)c1 returned DT40 TDP1 CPT inactive, KB-V1 cytotox inactive, TDP1 cell noCPT inactive, HT1080NT lethal inactive, HT1080 IDH1KD tx inactive and KB-3-1 cytotox inactive.
S=C(NCCc1ccccc1)Nc1ccc(N2CCCCC2)cc1 was read as DT40 TDP1 CPT inconclusive, KB-V1 cytotox inactive, TDP1 cell noCPT inconclusive, HT1080NT lethal inactive, HT1080 IDH1KD tx inactive and KB-3-1 cytotox inactive.
CC(=O)NCCc1ccc(C(=O)CSc2nnc(C3CC3)n2C2CC2)cc1 was read as DT40 TDP1 CPT inactive, KB-V1 cytotox inactive, TDP1 cell noCPT inactive, HT1080NT lethal inactive, HT1080 IDH1KD tx inactive and KB-3-1 cytotox inactive.
`O=C(CCNC(=O)c1ccccc1Cl)Nc1cccc(C(F)(F)F)c1` gave DT40 TDP1 CPT inactive, KB-V1 cytotox inactive, TDP1 cell noCPT inactive, HT1080NT lethal inactive, HT1080 IDH1KD tx inactive and KB-3-1 cytotox inactive.
`C[C@]12c3[nH]c4ccc(Cl)cc4c3CCN1C(=O)[C@@H](CC(=O)NCc1ccco1)C[C@@H]2C(=O)N1CCOCC1` gave DT40 TDP1 CPT 18µM, KB-V1 cytotox inactive, TDP1 cell noCPT 21µM, HT1080NT lethal inactive, HT1080 IDH1KD tx inactive and KB-3-1 cytotox inactive.
Screening Cc1ccccc1C(=O)N1CCN(c2ccc(NC(=O)c3ccco3)cc2Cl)CC1 returned DT40 TDP1 CPT 15µM, KB-V1 cytotox inconclusive, TDP1 cell noCPT 9.2µM, HT1080NT lethal inconclusive, HT1080 IDH1KD tx inconclusive and KB-3-1 cytotox inactive.
`COc1ccc(C(=O)NCCn2cc(SCC(=O)Nc3ccc4c(c3)OCCO4)c3ccccc32)cc1` gave DT40 TDP1 CPT inconclusive, KB-V1 cytotox inactive, TDP1 cell noCPT 20.6µM and KB-3-1 cytotox inconclusive.
`O=C(CCN1C(=O)/C(=C/c2ccccc2F)SC1=S)NCCCN1CCOCC1` gave DT40 TDP1 CPT inconclusive, KB-V1 cytotox inactive, TDP1 cell noCPT inconclusive, HT1080NT lethal inactive, HT1080 IDH1KD tx inactive and KB-3-1 cytotox inactive.
CC(C)C[C@@H]1COc2cccc(N3CCSCC3)c2S(=O)(=O)N1 was read as DT40 TDP1 CPT inactive, KB-V1 cytotox inactive, TDP1 cell noCPT inactive, HT1080NT lethal inactive, HT1080 IDH1KD tx inactive and KB-3-1 cytotox inactive.
Screening O=C(NCc1ccco1)c1ccc(=O)oc1 returned DT40 TDP1 CPT inactive, KB-V1 cytotox inactive, TDP1 cell noCPT inactive, HT1080NT lethal inactive, HT1080 IDH1KD tx inactive and KB-3-1 cytotox inactive.
For Cc1ccc(-c2cc(NC(=O)COc3ccc(Cl)cc3C)on2)cc1 the results were DT40 TDP1 CPT inactive, KB-V1 cytotox inconclusive, TDP1 cell noCPT inactive and KB-3-1 cytotox inactive.
Screening COc1ccc(CNc2nc(-c3ccc(N(C)C)cc3)nc3ccccc23)c(OC)c1 returned DT40 TDP1 CPT 4.1µM and TDP1 cell noCPT 4.1µM.
`CCCc1n[nH]c2c1/C(=N\O)CCC2` gave DT40 TDP1 CPT inactive, KB-V1 cytotox inactive, TDP1 cell noCPT inactive, HT1080NT lethal inactive, HT1080 IDH1KD tx inactive and KB-3-1 cytotox inactive.
For COc1ccc([C@H]2/C=C\CN(S(=O)(=O)c3ccc4ccccc4c3)[C@@H](C)C(=O)N2Cc2ccc(F)cc2)cc1 the results were DT40 TDP1 CPT inconclusive, KB-V1 cytotox inactive, TDP1 cell noCPT inconclusive, HT1080NT lethal inactive, HT1080 IDH1KD tx inactive and KB-3-1 cytotox inactive.
Screening O=C(NCc1ccncc1)[C@@H]1CCCN1C(=O)[C@@H]1CCCN1C(=O)c1ccccc1Cl returned DT40 TDP1 CPT inconclusive, KB-V1 cytotox inactive, TDP1 cell noCPT inactive, HT1080NT lethal inactive, HT1080 IDH1KD tx inactive and KB-3-1 cytotox inactive.
`CCCCCCCCCCCCCC(=O)N[C@@H](C)[C@H](O)c1ccccc1` gave DT40 TDP1 CPT inactive[4.12 µM] and TDP1 cell noCPT inactive[4.12 µM].
`Cc1ccc(N2CCN(/N=C/C3=C(N4CCOCC4)C(=C\c4ccccc4)/CC3)CC2)cc1` gave DT40 TDP1 CPT inactive, KB-V1 cytotox inactive, TDP1 cell noCPT inactive, HT1080NT lethal inactive, HT1080 IDH1KD tx inactive and KB-3-1 cytotox inactive.
CCSc1nc(NCCN(C)C)c2c3c(sc2n1)COC(C)(CC)C3 (stereo unspecified) was read as DT40 TDP1 CPT 21µM, KB-V1 cytotox inconclusive, TDP1 cell noCPT inconclusive, HT1080NT lethal inactive, HT1080 IDH1KD tx inactive and KB-3-1 cytotox inactive.
`COc1ccccc1-c1csc(C(C)(O)c2ccccc2)n1` (stereo unspecified) gave DT40 TDP1 CPT 15µM, KB-V1 cytotox inactive, TDP1 cell noCPT inconclusive, HT1080NT lethal inactive, HT1080 IDH1KD tx inactive and KB-3-1 cytotox inactive.
O=C(NNC(=S)Nc1ccc(Cl)cc1)c1ccccc1OC(F)F was read as DT40 TDP1 CPT inconclusive, KB-V1 cytotox 3.3µM, TDP1 cell noCPT 23µM, HT1080NT lethal inconclusive, HT1080 IDH1KD tx inconclusive and KB-3-1 cytotox 18µM.
Screening CCCCc1nnc(NC(=O)c2ccc(OCc3c(C)noc3C)cc2)s1 returned DT40 TDP1 CPT inactive, KB-V1 cytotox inconclusive, TDP1 cell noCPT inactive, HT1080NT lethal inactive, HT1080 IDH1KD tx inactive and KB-3-1 cytotox inactive.
